Assay results as given in PubChem BioAssay AID504850 (National Center for Advancing Translational Sciences (NCATS), 2011).
About 1,200 (52%) of roughly 2,300 compounds were called active. Inconclusive results (about 34%) are left out. So high a share suggests a set chosen from earlier hits. Some of the results follow. Values without a mark were called inactive. Calls follow the shape of the dose curve; as a rule, active = well fitted inhibition curve with a large enough effect; inconclusive = small, poorly fitted or top-dose-only effect, or effect the other way; inactive = no such curve, though single readings can be large or run the other way.

assay: Confirmation screen for delayed death inhibitors of the malarial parasite plastid, 48 hour incubation; also: nearly all actives have a fitted effect of over 65% in size; settings: P. falciparum-infected erythrocytes, luciferase growth; series mostly up to 28.7 µM; activity change, negative = inhibition: at the top concentration
Procedure, shortened: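 Single-generation (48 h, 37 C) exposure of integrated firefly luciferase-reporter P. falciparum in red cells, 0.1% parasitemia at 2% hematocrit, Albumax-supplemented RPMI. Falling luciferase signal marks parasite growth inhibition.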
% is scaled to controls: 0 for no effect and ±100 for the full control effect; potency is read from the fitted curve at half-maximal effect.

| Compound | Potency | activity change, negative = inhibition [%] |
| --- | --- | --- |
| O=C(NC1CC1)C1=C[C@@H](C2CCCCC2)C[C@@H](OCc2ccc(CO)cc2)O1 | 12.6 µM (active) | – |
| COc1cc(C(=O)Nc2ccc(Nc3ccccc3)cc2)cc(OC)c1OC | 11.2 µM (active) | – |
| CC(C)(C)C1C/C(=C/c2ccccn2)C(=O)/C(=C/c2ccccn2)C1 (stereo not given) | 0.316 µM (active) | – |
| O=C(Nc1cccc([N+](=O)[O-])c1)c1ccc2nsnc2c1 | – | -9.9 |
| CC[C@@H](C)C(NC(=O)OC(C)(C)C)c1cn([C@@H](Cc2ccc(O)cc2)C(=O)N2CCN(C(=O)OC(C)(C)C)CC2)nn1 (stereo not given in full) | 12.6 µM (active) | – |
| COc1ccc(C2CC(=O)C3=C(C2)Nc2ccccc2NC3c2coc3ccccc3c2=O)cc1OC (stereo not given) | 1.26 µM (active) | – |
| O=C(NCCCn1ccnc1)C(=O)NCC1OCCN1S(=O)(=O)c1ccc(F)cc1 (stereo not given) | – | -13.4 |
| Cc1ccc(-c2nnn(CC(=O)Nc3ccc4nn(-c5ccccc5)nc4c3)n2)o1 | – | -6.32 |
| CN1C[C@@H]2C[C@H]1CN2c1cc2c(cc1F)c(=O)c(C(=O)O)cn2C1CC1 | 3.55 µM (active) | – |
| CCOc1ccccc1N(CC(=O)Nc1ccc(S(=O)(=O)N2CCCC2)cc1)S(C)(=O)=O | 12.6 µM (active) | – |
| COc1ccc2nc3sc(C(=O)NCCN4CCc5ccccc5C4)cc3cc2c1 | 8.91 µM (active) | – |
| CCOC(=O)c1c(C)[nH]c(C(=O)Nc2cc(OCC)c(N3CCOCC3)cc2OCC)c1C | 2.51 µM (active) | – |
| CN(C)c1ccc(NC(=S)NC23CC4CC(CC(C4)C2)C3)cc1 | 12.6 µM (active) | – |
| NNC(=O)CSc1nc(-c2ccccc2)cn1-c1ccccc1 | – | -17 |
| CCCCCCCNC(=O)C1(CC2CC(c3ccc(Cl)cc3)=NO2)CCN(C(=O)C2CCCC2)CC1 (stereo not given) | 14.1 µM (active) | – |
| CCOC(=O)C(C(=O)OCC)C(Nc1cccc(Br)c1)c1ccccc1 (stereo not given) | 14.1 µM (active) | – |
| O=C(CCl)c1ccc2c(c1)CCN2C(=O)C1CCCCC1 | 11.2 µM (active) | – |
| Cc1cccc(-n2c(C)cc(/C=N\NC(=O)c3cccs3)c2C)c1 | 11.2 µM (active) | – |
| Cc1cc(=O)n2nc(N3CCC(C(=O)NCCc4ccc(Cl)cc4)CC3)sc2n1 | 12.6 µM (active) | – |
| O=C(CCl)Nc1ccc2c(c1)OCO2 | 2.24 µM (active) | – |
| COc1cccc2sc(Nc3nnc(-c4ccccc4Cl)o3)nc12 | 12.6 µM (active) | – |
| CCCN(CCC)S(=O)(=O)c1ccc(C(=O)NCc2ccco2)cc1 | 12.6 µM (active) | – |
| Cn1c(CCN2CCCC2)nc2cc(NS(=O)(=O)c3ccccc3)ccc21 | 3.55 µM (active) | – |
| CC(C)NC(=O)c1onc(CSc2ccc(C(C)C)cc2)c1C(=O)O | – | -21.4 |
| O=C(CC(SCCO)c1ccc(F)cc1)c1ccco1 (stereo not given) | – | -19.4 |
